Our source for the H1.0 immunofluorescence intensity values is the supplement of paper PMC7156485.
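Also: TDF is a line of transformed human dermal fibroblasts of mesenchymal origin.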

The assay deals with HCC1569. Description: H1.0 immunofluorescence intensity relative to DMSO (% of DMSO); higher = stronger H1.0 induction, active = 140 or more. To be noted: concentration: 10 µM; 24 h. A digest of the protocol:
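H1.0 nuclear intensity or cell number is expressed as percent of the plate control, with the median of replicates taken. HCC1569 and TDF cells were treated with compounds at 10 µM for 24 h at 37 °C, in triplicate, then fixed and immunostained for H1.0 with DAPI as a nuclear stain. HCC1569 values were smoothed to correct for positional effects.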
Take `CN(Cc1cnc2nc(N)nc(N)c2n1)c1ccc(C(=O)NC(CCC(=O)O)C(=O)O)cc1` (single isomer, unassigned; (-)) [(-)Amethopterin]: the H1.0 immunofluorescence intensity is 110 (inactive).
With `Nc1nc(N)c2nc(CNc3ccc(C(=O)NC(CCC(=O)O)C(=O)O)cc3)cnc2n1` (centres undefined) [Aminopterin], the H1.0 immunofluorescence intensity is 75.9 (inactive).
Regarding `N#CC(=Cc1ccc(O)c(O)c1)C(=O)c1ccc(O)c(O)c1` [Tyrphostin AG 538], the H1.0 immunofluorescence intensity is 190 (active).
As to `CN(C)CCN1C(=O)c2ccccc2N(C)c2ccccc21` [Dibenzepine], the H1.0 immunofluorescence intensity was 111 (inactive).
Under `CCCCCCCCC=CCCCCCCCCCCCC(=O)O` [13(E)-Docosenoic acid] stands 101 (inactive).
Under `CCCCCC(O)C=CC1C(O)CC(O)C1CC=CCCCC(=O)O` (centres undefined) [Prostaglandin F2a] stands 112 (inactive).
The same measure for `CCCn1cnc2c1c(=O)n(CCCCC(C)=O)c(=O)n2C` [Propentofylline]: 100 (inactive); for `O=c1oc(Cl)c(Cl)c2ccccc12` [3,4-Dichloroisocoumarin]: 88.1 (inactive); for `O=C(NCCO)c1cccc(-c2cc(Nc3ccc(OC(F)(F)F)cc3)ncn2)c1`: 119 (inactive).
